Where a name gives a salt, the structure may show the parent alone. ± gives the standard deviation of the averaged measurements.

Common to all, as to experiment: growth (OD600 after 10 h); higher = more growth (less inhibition)
Assay [1] relates to E. coli TESEC Alr+ wild-type control. Conditions: compound 0.1 mM; raw OD600 reference: median of DMSO wells 0.241, cell-free background 0.041. The protocol:
(§1)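 TESEC Mtb Alr E. coli, or the Alr+ wild-type control, in 384-well plates with Prestwick library compounds at 0.1 mM and 1% DMSO, across arabinose induction levels of 1E3 to 1E7 nM. Growth is read as OD600 after 10 h at 37 °C in triplicate biological replicates.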

Assay [2] has as its system E. coli TESEC Mtb Alr. Conditions: compound 0.1 mM. The protocol: as §1
Assay [3] concerns E. coli TESEC Mtb Asd. To be noted: compound 0.1 mM. As for the experimental part:
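TESEC E. coli strains in which the native enzyme is deleted and replaced by arabinose-inducible Mtb Asd, DapB, CysH or TrpD, each grown in its selective medium. Strains were screened against the Prestwick library at 0.1 mM and 1% DMSO in 384-well format at low and high arabinose induction. Growth is read as OD600 after 10 h in triplicate.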

Assay [4] concerns E. coli TESEC Alr+ wild-type control. Conditions: compound 0.1 mM; raw OD600 reference: median of DMSO wells 0.49, cell-free background 0.052. As for the experimental part: (§2)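 TESEC Mtb Alr E. coli (ΔaraC ΔtolC ΔentC Δalr ΔdadX, arabinose-inducible Mtb Alr) or the Alr+ wild-type control strain, grown in defined M9-fructose medium without D-alanine in 96-well plates with Prestwick library compounds at 0.1 mM and 1% DMSO. Low Alr induction is 0.1 µM arabinose and high induction is 10 mM arabinose.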

Assay [5] concerns E. coli TESEC Mtb Alr. Conditions: compound 0.1 mM. As for the experimental part:
as §2
The source holds these as a separate data set.

The mark [6] stands for this setting: arabinose 1000 nM, raw OD600 reference: median of DMSO wells 0.294, cell-free background 0.041.
[7] abbreviates: arabinose 10000 nM, raw OD600 reference: median of DMSO wells 0.264, cell-free background 0.041.
Setting [8] is: arabinose 100000 nM, raw OD600 reference: median of DMSO wells 0.201, cell-free background 0.041.
Where [9] appears, read: arabinose 1000000 nM, raw OD600 reference: median of DMSO wells 0.193, cell-free background 0.041.
Where [10] appears, read: arabinose 10000000 nM, raw OD600 reference: median of DMSO wells 0.146, cell-free background 0.041.
Setting [11] is: arabinose induction (level): High, raw OD600 reference: median of DMSO wells 0.331, cell-free background 0.041.
Setting [12] is: arabinose induction (level): Low, raw OD600 reference: median of DMSO wells 0.417, cell-free background 0.041.
Setting [13] is: arabinose 100 nM, raw OD600 reference: median of DMSO wells 0.413, cell-free background 0.052.
[14] abbreviates: arabinose 10000000 nM, raw OD600 reference: median of DMSO wells […], cell-free background 0.052.

On to `c1ccc2[nH]c(-c3cscn3)nc2c1` [Tiabendazole], for which the growth in assay [1] came out at 0.222 ± 0.014; in assay [2] (setting [6]), 0.275 ± 0.0031; in assay [2] (setting [7]) it was 0.253 ± 0.011; in assay [2] (setting [8]), 0.203 ± 0.021; in assay [2] (setting [9]), 0.188 ± 0.0046; in assay [2] (setting [10]), 0.15 ± 0.011. In addition, the growth in assay [3] (setting [11]) was 0.278 ± 0.085; in assay [3] (setting [12]), 0.326 ± 0.1; in assay [4], 0.572 ± 0.075; in assay [5] (setting [13]) it was 0.408 ± 0.011; in assay [5] (setting [14]), 0.316 ± 0.015.
As to `CN(Cc1cnc2nc(N)nc(N)c2n1)c1ccc(C(=O)N[C@@H](CCC(=O)O)C(=O)O)cc1` [Methotrexate], the growth came to 0.225 ± 0.0067 in assay [1]; 0.285 ± 0.011 in assay [2] (setting [6]); 0.244 ± 0.013 in assay [2] (setting [7]); 0.195 ± 0.011 in assay [2] (setting [8]); 0.155 ± 0.0048 in assay [2] (setting [9]); 0.144 ± 0.002 in assay [2] (setting [10]). Also, the growth was 0.24 ± 0.055 in assay [3] (setting [11]); 0.359 ± 0.022 in assay [3] (setting [12]); 0.102 ± 0.0015 in assay [4]; 0.277 ± 0.14 in assay [5] (setting [13]); 0.126 ± 0.0066 in assay [5] (setting [14]).
Consider `C[C@](N)(Cc1ccc(O)c(O)c1)C(=O)O` [Methyldopa (L,-)], for which the growth in assay [1] is 0.241 ± 0.011; in assay [2] (setting [6]) it was 0.298 ± 0.0073; in assay [2] (setting [7]) it was 0.27 ± 0.0043; in assay [2] (setting [8]), 0.24 ± 0.021; in assay [2] (setting [9]) it was 0.188 ± 0.017; in assay [2] (setting [10]), 0.146 ± 0.0063. For the same molecule, the growth came to 0.356 ± 0.044 in assay [3] (setting [11]); 0.458 ± 0.041 in assay [3] (setting [12]); 0.508 ± 0.05 in assay [4]; 0.411 ± 0.015 in assay [5] (setting [13]); 0.345 ± 0.026 in assay [5] (setting [14]).
`Cc1ncc([N+](=O)[O-])n1CC(O)CCl` (stereo not given) [Ornidazole]: the growth was determined as 0.233 ± 0.0094 in assay [1]; 0.282 ± 0.012 in assay [2] (setting [6]); 0.268 ± 0.007 in assay [2] (setting [7]); 0.225 ± 0.019 in assay [2] (setting [8]); 0.177 ± 0.0086 in assay [2] (setting [9]); 0.1385 ± 0.00036 in assay [2] (setting [10]). Besides, the growth turned out to be 0.381 ± 0.015 in assay [3] (setting [11]), 0.421 ± 0.028 in assay [3] (setting [12]), 0.409 ± 0.0059 in assay [5] (setting [13]) and 0.369 ± 0.02 in assay [5] (setting [14]).
As to `CS(=O)(=O)c1ccc(C2=C(c3ccccc3)C(=O)OC2)cc1` [Rofecoxib], the growth worked out at 0.182 ± 0.012 in assay [1]; 0.2483 ± 0.0006 in assay [2] (setting [6]); 0.242 ± 0.019 in assay [2] (setting [7]); 0.184 ± 0.037 in assay [2] (setting [8]); 0.151 ± 0.008 in assay [2] (setting [9]); 0.144 ± 0.011 in assay [2] (setting [10]). The growth in assay [3] (setting [11]) was 0.336 ± 0.1; in assay [3] (setting [12]), 0.362 ± 0.097; in assay [5] (setting [13]), 0.409 ± 0.015; in assay [5] (setting [14]) it was 0.302 ± 0.041.
Turning to `Cc1cccc(C)c1NC(=O)C1CCCCN1C` (stereo not given) [Mepivacaine hydrochloride], the growth in assay [1] was 0.233 ± 0.012; in assay [2] (setting [6]), 0.2802 ± 0.0024; in assay [2] (setting [7]), 0.273 ± 0.0048; in assay [2] (setting [8]) it was 0.199 ± 0.026; in assay [2] (setting [9]), 0.225 ± 0.013; in assay [2] (setting [10]) it was 0.136 ± 0.0053. Further, the growth in assay [3] (setting [11]) is 0.366 ± 0.042; in assay [3] (setting [12]) it was 0.367 ± 0.045; in assay [4], 0.46 ± 0.038; in assay [5] (setting [13]), 0.41 ± 0.011; in assay [5] (setting [14]), 0.365 ± 0.0059.
Take `OCCN1CCN(CC/C=C2/c3ccccc3Sc3ccc(Cl)cc32)CC1` [Zuclopenthixol dihydrochloride]: the growth in assay [1] was 0.0505 ± 0.0052; in assay [2] (setting [6]), 0.257 ± 0.0079; in assay [2] (setting [7]), 0.176 ± 0.005; in assay [2] (setting [8]) it was 0.1981 ± 0.0017; in assay [2] (setting [9]), 0.0779 ± 0.0011; in assay [2] (setting [10]), 0.14 ± 0.0078. Also, the growth in assay [3] (setting [11]) amounted to 0.205 ± 0.043; in assay [3] (setting [12]), 0.215 ± 0.011; in assay [5] (setting [13]), 0.156 ± 0.19; in assay [5] (setting [14]) it was 0.0523 ± 0.0015.
Turning to `CN(C)CCCN1c2ccccc2Sc2ccc(C(F)(F)F)cc21` [Triflupromazine hydrochloride], the growth in assay [1] worked out at 0.0405 ± 0.00036; in assay [2] (setting [6]), 0.03957 ± 0.00015; in assay [2] (setting [7]), 0.0392 ± 0.00026; in assay [2] (setting [8]), 0.0407 ± 0.00062; in assay [2] (setting [9]) it was 0.0391; in assay [2] (setting [10]), 0.042 ± 0.00055. The growth in assay [3] (setting [11]) is 0.0504 ± 0.0028; in assay [3] (setting [12]), 0.0491 ± 0.0012; in assay [4], 0.049 ± 0.00076; in assay [5] (setting [13]), 0.298 ± 0.21; in assay [5] (setting [14]), 0.0543 ± 0.0015.
As to `O=C(NCC1CCCCN1)c1cc(OCC(F)(F)F)ccc1OCC(F)(F)F` (stereo not given) [Flecainide acetate], the growth in assay [1] came out at 0.2202 ± 0.00045; in assay [2] (setting [6]) it was 0.2999 ± 0.00055; in assay [2] (setting [7]), 0.276 ± 0.0049; in assay [2] (setting [8]), 0.188 ± 0.0093; in assay [2] (setting [9]), 0.168 ± 0.0038; in assay [2] (setting [10]), 0.143 ± 0.0024. Also, the growth amounted to 0.263 ± 0.026 in assay [3] (setting [11]), 0.42 ± 0.091 in assay [3] (setting [12]), 0.412 ± 0.011 in assay [5] (setting [13]) and 0.356 ± 0.018 in assay [5] (setting [14]).

For the origin of these results see the supplement of paper PMC9262897, “Low-cost anti-mycobacterial drug discovery using engineered E. coli” (Nature Communications, 2022).
